Assay [1] deals with Human papillomavirus type 1a protein E7 (residues 44-93). Nature of the assay: small molecules binding HPV E7 44-93 – biochemical, small-molecule microarray, residues 44-93, 635 nm fluorescence, primary screen (AID 1108).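 Further: E7 fragment applied at 1 µg/mL in TBST for 1 h at 4 C; score combines spot fluorescence with its signal to noise ratio.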 The conditions noted are these: fluorescence 635 nm, higher = more signal.
Assay [2] can be described thus: hepatitis C replication reporter changes, two-sided – Huh7 cells, luciferase reporter, HCV replication inhibitor project, primary screen (AID 1109).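 Further: huh7 hepatoma cells harbouring a luciferase neomycin HCV replicon reporter; luciferase luminescence as measure of HCV replicon replication; test concentration not given here.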 To be noted: Huh7 HCV replicon luciferase reporter, 48 h; higher = more signal. Background: Reporter assays use an easily measured gene product as a stand-in for the process of interest.
Assay [3] addresses Left-right determination factor 2 (Homo sapiens) (UniProt O00292). Nature of the assay: small molecules binding LEFTY2 protein – biochemical, small-molecule microarray, 635 nm fluorescence scan, primary screen (AID 1110). To be noted: higher = more signal.
Assay [4] concerns the target Calmodulin-1 (Homo sapiens) (UniProt P0DP23). As to the kind of experiment: small molecules binding calmodulin-1 with EGTA – biochemical, small-molecule microarray, Cy5-labelled CALM1, profiling panel (AID 1111).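 Further: labelled calmodulin applied in Tris saline Tween buffer holding calcium plus EGTA and DTT.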 To be noted: Cy5-CALM1 binding fluorescence, higher = more signal.
Assay [5] shares this target. As to the kind of experiment: small molecules binding Ca-loaded calmodulin-1 – biochemical, small-molecule microarray, Cy5-labelled CALM1, plus calcium, artefact control for SMM control-protein annotation, profiling panel (AID 1112).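 Further: score merges spot fluorescence with signal to noise from triplicate slides.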 To be noted: Cy5-CALM1 binding fluorescence, higher = more signal.
A short description of assay [6]: probe aWnt5a binding to arrayed compounds – biochemical, biotinylated probe, 635/667 nm fluorescence, primary screen (AID 1113).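 Further: score merges 667 nm fluorescence intensity with signal-to-noise per printed feature.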 The conditions noted are these: small-molecule microarray, higher = more signal.
Assay [7] can be described thus: probe aShh binding to arrayed compounds – biochemical, biotinylated probe, 635/667 nm fluorescence, primary screen (AID 1114).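 Further: probe is biotin-labelled aShh protein from a stem cell growth factor screen; measures binding of labelled protein to compounds printed on the slide; score merges feature fluorescence at 667 nm with signal-to-noise.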 To be noted: small-molecule microarray, higher = more signal.
Assay [8] can be described thus: probe aNog binding to arrayed compounds – biochemical, biotinylated probe, 635/667 nm fluorescence, primary screen (AID 1115).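 Further: probe is biotinylated aNog protein used at 0.15 µg/mL for 1 h at 4 C; z-score combines 667 nm fluorescence of each spot with its signal to noise.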 The conditions noted are these: small-molecule microarray, higher = more signal.
Assay [9] has as its target Torsin-1A-interacting protein 1 (Homo sapiens) (UniProt Q5JTV8). As to the kind of experiment: compound microarray binding of lysate hLAP1 – cell lysate, small-molecule microarray, COS7 lysate, 635/667 nm fluorescence, primary screen (AID 1116). To be noted: 635 nm fluorescence, higher = more signal.
For assay [10], the target named is Alpha-bungarotoxin (Bungarus multicinctus) (UniProt P60615). Nature of the assay: compounds binding labelled alpha-BTX control protein – biochemical, small-molecule microarray, Alexa647 label, 635/667 nm fluorescence, artefact control for SMM control protein annotation, profiling panel (AID 1117). To be noted: alpha-BTX-A647 binding fluorescence, higher = more signal.
Sequence of Alpha-bungarotoxin (Bungarus multicinctus) (P60615 whole entry, looked up): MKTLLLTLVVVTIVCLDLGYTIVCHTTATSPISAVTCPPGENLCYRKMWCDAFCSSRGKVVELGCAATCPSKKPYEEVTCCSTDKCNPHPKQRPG

The target in a further assay is Albumin (Bos taurus) (UniProt P02769). Nature of the assay: compounds binding labelled BSA control protein – biochemical, small-molecule microarray, Alexa647 label, 635/667 nm fluorescence, artefact control for SMM control protein annotation, profiling panel (AID 1118).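 Further: score merges 667 nm emission intensity and signal-to-noise per printed compound spot.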 To be noted: BSA-A647 binding, fluorescence 635 nm, higher = more signal.
Sequence of Albumin (Bos taurus) (P02769 whole entry, looked up): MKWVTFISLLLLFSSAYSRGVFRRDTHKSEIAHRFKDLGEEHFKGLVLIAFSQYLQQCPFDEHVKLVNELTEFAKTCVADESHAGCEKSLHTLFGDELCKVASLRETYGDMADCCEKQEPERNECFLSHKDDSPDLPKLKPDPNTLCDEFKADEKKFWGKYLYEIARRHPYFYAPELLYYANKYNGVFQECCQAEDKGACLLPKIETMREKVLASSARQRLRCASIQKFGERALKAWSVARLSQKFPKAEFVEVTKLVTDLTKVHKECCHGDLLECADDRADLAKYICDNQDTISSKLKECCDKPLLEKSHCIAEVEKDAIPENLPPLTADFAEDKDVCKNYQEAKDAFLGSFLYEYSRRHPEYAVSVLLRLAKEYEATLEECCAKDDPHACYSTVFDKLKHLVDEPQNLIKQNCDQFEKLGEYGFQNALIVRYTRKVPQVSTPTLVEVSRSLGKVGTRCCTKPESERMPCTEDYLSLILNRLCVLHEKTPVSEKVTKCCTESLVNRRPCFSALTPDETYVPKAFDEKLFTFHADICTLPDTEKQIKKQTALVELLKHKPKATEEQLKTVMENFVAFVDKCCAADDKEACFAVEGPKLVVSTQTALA
Assay [11] is described as follows: probe aXIP binding to arrayed compounds – biochemical, NeuroSMM set, 635/667 nm fluorescence, primary screen (AID 1119).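 Further: probe is the protein aXip251-270 applied at 1 µg/mL to compound-printed slides; binding of probe to printed compounds measured as 667 nm fluorescence plus signal to noise.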 To be noted: small-molecule microarray, higher = more signal, called active from +8 up or from −8 down.
Assay [12] in a line: probe aNOTCH3 binding on compound microarray – biochemical, small-molecule microarray, 635/667 nm fluorescence, primary screen (AID 1120).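 Further: probe is a biotin-tagged antibody raised against NOTCH3 rather than NOTCH3 protein; score merges spot fluorescence near 667 nm with spot signal to noise.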 To be noted: higher = more signal.
A short description of assay [13]: probe aNOTCH2 binding on compound microarray – biochemical, small-molecule microarray, 635/667 nm fluorescence, primary screen (AID 1121).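 Further: score merges feature fluorescence read at 667 nm with its signal to noise.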 To be noted: higher = more signal.
Assay [14] deals with Carbonic anhydrase 2 (Homo sapiens) (UniProt P00918). As to the kind of experiment: compounds binding carbonic anhydrase 2 – biochemical, small-molecule microarray, Alexa647-labelled CAII, profiling panel (AID 1122). The conditions noted are these: CAII-A647 binding fluorescence, higher = more signal.
A short description of assay [15]: COS7 lysate on small-molecule microarray, probe aHis, 635 nm (AID 1123).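 Further: z-score combines 667nm fluorescence intensity with signal-to-noise per printed compound spot.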 To be noted: COS7 cell lysate, fluorescence, higher = more signal.
The nature of assay [16]: probe aLAP1 signal on lysate-treated microarray – cell lysate, small-molecule microarray, COS7 lysate, primary screen (AID 1124).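 Further: lysate comes from COS7 cells expressing LAP1 and is applied at 0.3 µg/mL; score merges spot fluorescence near 667 nm with signal-to-noise over triplicate slides.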 To be noted: probe aLAP1, fluorescence, higher = more signal.
For another assay, the system named is Sam68 (KHDRBS1). As to the kind of experiment: compounds binding KHDRBS1 protein – biochemical, small-molecule microarray, 635 nm fluorescence, primary screen (AID 1125).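 Further: score merges 667 nm channel intensity with signal to noise over triplicate slides.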 To be noted: higher = more signal.
Assay [17] deals with Chordin-like protein 2 (CHRDL2). Nature of the assay: compounds binding chordin-like 2 – biochemical, small-molecule microarray, 635 nm fluorescence, primary screen (AID 1126).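 Further: printed compound slides probed with Chrdl2 protein at 4 µg/mL for 1 h at 4 C; score merges 667 nm emission intensity with signal to noise over three replicate slides.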 To be noted: fluorescence 635 nm, higher = more signal.
Assay [18] addresses Concanavalin-A (Canavalia ensiformis) (UniProt P02866). As to the kind of experiment: compounds binding concanavalin A lectin – biochemical, small-molecule microarray, Alexa647 label, 635 nm, artefact control for SMM control protein annotation, primary screen (AID 1127).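 Further: z combines 667 nm emission intensity with signal-to-noise across three replicate slides.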 To be noted: ConA-A647 binding fluorescence, higher = more signal.

SMILES strings stand for the structures. The source made the active and inactive calls.

Sequence of Left-right determination factor 2 (Homo sapiens) (O00292 whole entry, looked up): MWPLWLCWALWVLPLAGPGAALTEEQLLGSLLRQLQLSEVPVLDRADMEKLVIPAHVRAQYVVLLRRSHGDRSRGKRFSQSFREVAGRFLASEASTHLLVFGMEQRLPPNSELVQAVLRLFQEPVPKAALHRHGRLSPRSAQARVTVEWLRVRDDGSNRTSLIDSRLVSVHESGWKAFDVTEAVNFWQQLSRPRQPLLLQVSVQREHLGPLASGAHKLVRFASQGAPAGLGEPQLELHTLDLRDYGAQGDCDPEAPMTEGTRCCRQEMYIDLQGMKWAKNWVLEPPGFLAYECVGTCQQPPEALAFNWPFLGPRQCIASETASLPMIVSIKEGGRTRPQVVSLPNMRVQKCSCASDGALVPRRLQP
Sequence of Concanavalin-A (Canavalia ensiformis) (P02866 whole entry, looked up): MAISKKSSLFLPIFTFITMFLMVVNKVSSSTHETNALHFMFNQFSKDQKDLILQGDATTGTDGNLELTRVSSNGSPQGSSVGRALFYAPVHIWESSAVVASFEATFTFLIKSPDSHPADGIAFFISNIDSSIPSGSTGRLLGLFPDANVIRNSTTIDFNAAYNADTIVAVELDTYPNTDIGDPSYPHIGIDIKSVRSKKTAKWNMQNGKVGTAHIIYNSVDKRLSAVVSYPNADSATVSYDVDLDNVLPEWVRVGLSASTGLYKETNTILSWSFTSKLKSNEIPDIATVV
Sequence of Torsin-1A-interacting protein 1 (Homo sapiens) (Q5JTV8 whole entry, looked up): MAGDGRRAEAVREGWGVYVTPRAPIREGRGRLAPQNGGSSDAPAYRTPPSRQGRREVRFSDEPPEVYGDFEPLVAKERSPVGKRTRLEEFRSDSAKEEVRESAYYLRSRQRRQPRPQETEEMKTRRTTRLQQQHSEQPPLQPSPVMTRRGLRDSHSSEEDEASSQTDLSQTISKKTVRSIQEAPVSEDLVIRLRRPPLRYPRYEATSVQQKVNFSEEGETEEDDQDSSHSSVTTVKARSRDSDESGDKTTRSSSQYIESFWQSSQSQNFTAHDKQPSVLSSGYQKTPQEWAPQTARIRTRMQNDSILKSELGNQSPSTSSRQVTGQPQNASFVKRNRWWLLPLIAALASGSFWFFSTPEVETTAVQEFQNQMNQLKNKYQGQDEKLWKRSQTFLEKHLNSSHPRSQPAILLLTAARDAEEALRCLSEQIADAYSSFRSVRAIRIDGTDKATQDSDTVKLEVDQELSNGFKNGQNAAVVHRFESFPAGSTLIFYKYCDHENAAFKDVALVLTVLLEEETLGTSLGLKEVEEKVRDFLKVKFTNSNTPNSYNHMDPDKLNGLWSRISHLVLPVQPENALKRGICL

`Cc1c(NC(=O)CC#N)c(=O)n(-c2ccccc2)n1C`: the composite z-score in assay [1] was 0.371; in assay [3], 0.364; in [4], 0.121; in [5], -0.235; in [6], -0.0944; in assay [7], 0.253. The composite z-score in assay [8] was -0.434; in [9], 0.292; in [10], 1.08; with Albumin (Bos taurus) it was 0.407; in [12] it was 0.0876; in assay [13], -0.193. The composite z-score in [14] was -0.064; in assay [15], 0.0776; in [16] it was 0.037; in the assay on Sam68 (KHDRBS1) it was 0.529; in assay [17], 0.563; in [18] it was 0.0636. The compound also registered a z-score in [2] of -0.27. Besides, the composite Z-score in assay [11] is 0.676 (inactive).
In the case of `O=c1cccc(CCc2ccccc2)o1`, the composite z-score was 0.744 in [1]; 0.103 in assay [3]; -0.408 in [4]; -0.262 in assay [5]; -0.118 in assay [6]; 0.0952 in assay [7]. Besides, the composite z-score is -0.0827 in [8]; -0.684 in [9]; 1.04 in assay [10]; -0.284 with Albumin (Bos taurus); -0.301 in [12]; -0.0986 in assay [13]. Besides, the composite z-score in [14] was 0.731; in assay [15], 0.89; in [16], -0.397; in the assay on Sam68 (KHDRBS1), 0.854; in assay [17], 0.146; in assay [18] it was 0.283. This compound also showed a z-score in assay [2] of 0.237. Besides, the composite Z-score in [11] is 0.338 (inactive).
Take `CCOC(=O)C1=CCC(c2ccc(C#N)cc2)N(S(=O)(=O)c2ccc(C)cc2)C1` (stereo not given): the composite z-score is -0.437 in assay [1]; 0.47 in assay [3]; 2.02 in assay [4]; 0.536 in assay [5]; -0.117 in assay [6]; 0.109 in assay [7]. Also, the composite z-score was -0.557 in assay [8]; 0.479 in assay [9]; 2.25 in [10]; 0.886 with Albumin (Bos taurus); 0.1 in assay [12]; 0.188 in assay [13]. For the same compound, the composite z-score was 0.695 in assay [14]; 1.63 in [15]; 1.18 in assay [16]; 1.3 with Sam68 (KHDRBS1); -0.1 in assay [17]; 1.14 in assay [18]. The same compound gave a z-score in assay [2] of -2.66. Moreover, in [11], the composite Z-score was 0.356 (inactive).
Regarding `COC(=O)[C@@]1(Cc2ccccc2)[C@H]2c3cc(C(=O)N4CCCC4)n(Cc4ccc(C)o4)c3C[C@H]2CN1C(=O)c1ccccc1`, the composite z-score is 0.114 in assay [1]; -0.334 in [3]; 1.58 in assay [4]; -0.149 in assay [5]; -0.213 in assay [6]; -0.214 in assay [7]. In addition, the composite z-score in [8] is -0.153; in assay [9] it was 0.618; in assay [10] it was 0.326; with Albumin (Bos taurus), 0.905; in assay [12] it was 0.415; in assay [13], 0.0263. The composite z-score was 0.787 in assay [14]; 0.597 in [15]; 0.487 in assay [16]; 0.17 in the assay on Sam68 (KHDRBS1); -0.589 in assay [17]; -0.289 in assay [18]. Besides, the z-score in [2] was -1.82. The composite Z-score in assay [11] was -0.56 (inactive).
Turning to `CC(C)C(=C=CC[C@H](O)c1cccc(OCCO)c1)C[C@H](O)COCc1ccccc1`, the composite z-score in assay [1] was 0.0677; in assay [3] it was -0.0641; in assay [4], -0.53; in [5] it was -0.981; in [6] it was -0.096; in assay [7], 0.0062. Also, the composite z-score in [8] was 0.0308; in assay [9], 1.14; in assay [10], 0.0589; with Albumin (Bos taurus) it was -0.0081; in [12], 0.119; in assay [13], -0.0562. The composite z-score was 0.235 in assay [14]; 1.22 in assay [15]; -0.125 in assay [16]; 0.166 with Sam68 (KHDRBS1); -0.101 in [17]; 0.0514 in assay [18]. For the same compound, in assay [2], the z-score is -0.285. In [11], the composite Z-score was 1.64 (inactive).

For the origin of these results see PubChem BioAssay.
